Assay outcomes from PubChem BioAssay.
PTHR1 agonist – qHTS for PTHR1 Agonists: Primary Screen. HEK293 GP2 PTHR1 cells, GloSensor cAMP luminescence, 1 h. Potency, µM (doses to about 115 µM), inactives show at the highest dose activation, most hits filed as activators. hit rate 0.075% among 410,000. AID 743266, 2014; note: nearly all actives have a fitted effect of over 55% in size
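HEK-293-derived GP2 cells expressing PTHR1 and a GloSensor cAMP reporter, 3,000/well, plated overnight, given luciferin plus IBMX (each 0.5 mM as added) for 1 h at 37 °C, then compound for 1 h at 37 °C. Luminescence was read after 15 min at room temperature.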
GLP1R ag – qHTS of GLP-1 Receptor Agonists; Glucagon-like peptide 1 receptor (Homo sapiens), P43220; hit rate 0.007% among 380,000; HEK293 GLP-1R CRE-luciferase, luminescence, 4-6 h; cells express a hypersensitive GLP-1R form; AID 624172, 2012; Potency, µM (top dose mostly 45.6 µM), without a hit: top-dose activation, actives largely listed as activators; note: % of control where 0% means no effect
Target sequence (P43220 whole entry, looked up): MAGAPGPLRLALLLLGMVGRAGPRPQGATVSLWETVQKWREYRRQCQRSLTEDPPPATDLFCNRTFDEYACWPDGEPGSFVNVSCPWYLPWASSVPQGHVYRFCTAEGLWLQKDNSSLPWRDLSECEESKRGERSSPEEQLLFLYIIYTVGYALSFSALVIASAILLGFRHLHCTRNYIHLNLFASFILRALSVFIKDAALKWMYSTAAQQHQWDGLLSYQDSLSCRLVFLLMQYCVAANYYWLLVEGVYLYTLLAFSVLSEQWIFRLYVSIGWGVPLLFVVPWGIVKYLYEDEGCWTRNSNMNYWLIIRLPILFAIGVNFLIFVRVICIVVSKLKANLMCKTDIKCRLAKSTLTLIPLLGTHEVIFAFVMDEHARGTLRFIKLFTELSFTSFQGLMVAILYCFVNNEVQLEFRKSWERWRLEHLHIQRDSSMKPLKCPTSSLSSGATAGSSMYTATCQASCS
GLP1R inv ag – qHTS of GLP-1 Receptor Inverse Agonists (Inhibition Mode); HEK293 GLP-1R CRE-luciferase, luminescence, 24 h; GLP-1R form is constitutively active; Potency, µM (doses to about 38.3 µM), for inactives: at the top dose activity change, negative = inhibition, most hits filed as inhibitors; hit rate 1.6% among 410,000; note: % is set by controls: 0 for no effect and ±100 for the full control effect; nearly all actives have a fitted effect of over 55% in size
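Inverse agonism was detected as reduced cAMP-driven luciferase luminescence after 24 h compound treatment. The cells were HEK293 clones expressing constitutively active human GLP-1R with the reporter. Reporter-only and GPR119 cell lines served as counterscreen controls.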
GLP1R cytotox – qHTS of GLP-1 Receptor Inverse Agonists: Cytotox Screen. HEK293 cAMP-luciferase reporter cells, luminescence, 24 h. Potency, µM (top dose mostly 38.3 µM), for inactives: top-dose activity change, negative = inhibition, most hits filed as inhibitors. hit rate 0.13% among 410,000. AID 624418, 2012;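 note: loss of luciferase light is scored as toxicity; % is set by controls: 0 for no effect and ±100 for the full control effect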
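A 23 nL compound transfer followed 12 hours of cell culture at 37 deg C; exposure then lasted 24 hr. Luciferase assay detection reagent was dispensed and plates read for luminescence after a 12 min room-temperature wait.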
* marks the source's active call; other numbers are inactive results; i = inactive; u = inconclusive; x = not tested or not shown; [ ] = remark or other dose. Rows were chosen to be rich in hits. Some 1.7% of all compounds tested hit in one or more screens of this group. Calls come from the whole dose curve; as a rule, active = well fitted curve in the direction sought with a large enough effect; inconclusive = small, poorly fitted or top-dose-only effect, or another doubt; inactive = no such curve, though single readings can be large; an effect the other way counts as inactive or inconclusive. Potency is the fitted concentration of half-maximal effect.

SMILES	PTHR1 agonist	GLP1R ag	GLP1R inv ag	GLP1R cytotox
CCc1cccc(NC(=O)Cn2c(C(=O)OC)cc3occc32)c1	i	x	2%	-8%
CC1CCCN(c2ccc3nc4ccccc4c(=O)n3n2)C1 (stereo unspecified)	-41%	-3%	5µM*	3%
FC(F)Oc1ccc(NC(=S)NC2CCCCCCC2)cc1	-27%	1%	4.5µM*	-16%
N/C(=N\OC(=O)Cc1cccc2ccccc12)c1ccccn1	-37%	24%	u	u
Cc1ccc(Cl)cc1-n1ncc2c(NC3CCCCCC3)ncnc21	-86%	x	4.5µM*	-28%
O=C(Nc1ccccc1N1CCCCC1)C1CCN(S(=O)(=O)c2cccc(C(F)(F)F)c2)CC1	-26%	-5%	11µM*	-6%
O=C(CCCNC(=O)c1ccc(Cl)cc1)Nc1cccc(S(=O)(=O)N2CCCCC2)c1	-35%	7%	u	3%
O=S(=O)(c1cccc(F)c1)N1CCc2sccc2C1c1ccc(OC(F)(F)F)cc1 (stereo unspecified)	i	-1%	7.9µM*	-2%
O=C(c1cc2ccc3cccnc3c2[nH]1)N1CCN(c2ccc(Cl)cc2)CC1	-65%	x	-1%	5%
CCN(CC)S(=O)(=O)c1cccc(C(=O)Nc2cc(C)cc(C)c2)c1	i	4%	2µM*	10%
Cc1noc(C)c1COC(=O)CCN1c2ccccc2Sc2ccccc21	i	16%	4.5µM*	16%
O=C(Nc1cc2ccc(O)cc2oc1=O)c1ccccc1	-25%	x	-6%	5%
CNC(=O)c1[nH]nc2c1CCc1cc(OC)ccc1-2	i	17%	137%	11%
CCN1C(=O)[C@@H]2Cc3c([nH]c4ccccc34)C(c3cc(OC)c(OC)c(OC)c3)N2C1=S (stereo partly specified)	-2%	7%	u	123%
O=C(Cn1cc(SCc2c(F)cccc2Cl)c2ccccc21)N1CCCCC1	i	x	-4%	-6%
CCC(C(=O)N(C)Cc1ccccc1)n1nc(C)c2sc3ccccc3c2c1=O (stereo unspecified)	-18%	x	-7%	7%
CC(=O)Nc1cc(C(=O)NCc2ccccc2Cl)ccc1Sc1ccc(F)cc1	-36%	x	u	-3%
CCOc1cc(/C=N/N=C(N)N)ccc1OCc1ccc(Cl)cc1	i	-32%	11µM*	u
Cc1ccc(NC(=O)C2CCCN2S(=O)(=O)c2ccc3c(c2)CCCC(=O)N3)cc1C (stereo unspecified)	-13%	x	9%	-6%
CO/N=C\CC(=O)Nc1ccc(Oc2ccccc2)cc1	-7%	10%	1.3µM*	-23%
O=C(Nc1ccccc1)OCCCCOC(=O)Nc1ccccc1	-14%	-7%	-7%	-2%
COc1cccc(-n2cc(C(=O)Nc3cc(C)c(Cl)cc3OC)c3ccccc3c2=O)c1	i	x	-4%	16%
CCN(CC(O)c1cccc(O)c1)C(=O)C12CC3CC(CC(C3)C1)C2 (stereo unspecified)	i	13µM*	u	0%
CC1=NNC(=O)/C1=C\c1cn(-c2ccccc2)nc1-c1cccs1	-41%	1%	u	7.9µM*
CCOc1ccc2c(ccc(/C=C/c3cc(C)c4cccnc4c3O)[n+]2C)c1	-80%	-30%	u	11µM*
SMILES	PTHR1 agonist	GLP1R ag	GLP1R inv ag	GLP1R cytotox
Cc1ccccc1NS(=O)(=O)c1ccc(C(=O)NCC(c2ccco2)N2CCCCC2)cc1 (stereo unspecified)	-31%	-9%	10µM*	-1%
CC1(C)CC2CC(C)(CN2C(=O)c2cc(-c3ccc(F)cc3)on2)C1 (stereo unspecified)	-3%	7%	u	0%
COCCCNC(=O)CSc1nc(-c2cccc(F)c2)[nH]c1-c1ccccc1	u	x	-17%	6%
CCOC(=O)c1c(C)n(C)c2ccc(OCC(O)CNCCc3ccccc3)cc12 (stereo unspecified)	i	3%	11µM*	u
N#CC1=C(N)OC2=C(CCc3ccccc32)C1c1ccccc1 (stereo unspecified)	i	14%	1.3µM*	-27%
COCc1cc(C)nc2c1C(=O)NC(c1ccc(C)cc1)N2Cc1ccccc1 (stereo unspecified)	i	x	14%	5%
Cn1c(C(O)c2ccc(Cl)cc2)nc(Cl)c1Cl (stereo unspecified)	i	-17%	11µM*	3%
COC(=O)c1c(NC(=O)Cc2coc3cc(C)cc(C)c23)sc2c1CCC2	-1%	x	4%	-5%
S=C(Nc1ccc(Br)cc1)NC1CCCCC1	-47%	-5%	u	u
CCOC(=O)C1=C(C)N=c2s/c(=C/c3ccco3)c(=O)n2C1c1cccc(OC)c1 (stereo unspecified)	-3%[57.5 µM]	-11%	11µM*	1%
CCCC(=O)NC(=S)Nc1ccc(S(=O)(=O)N2CCc3ccccc32)cc1	-16%	19%	8.9µM*	-30%
FC(F)(F)c1cccc(Cc2noc(CN3CCC(c4ccncc4)CC3)n2)c1	-36%	27%	2.5µM*	-4%
O=C(CCCOc1ccccc1)Nc1cccc(S(=O)(=O)N2CCOCC2)c1	-27%	0%	-27%	5%
CCN1CCN(c2ncc3c(n2)CCN(Cc2ccc(OC(C)C)cc2)C3)CC1	i	x	10µM*	-7%
O=C(COc1ccc(Cl)cc1Br)NC(=O)NC1CCCC1	-31%	2%	10µM*	-3%
Cc1cc([N+](=O)[O-])ccc1NC(=S)NC(=O)Cc1ccccc1	i	15%	u	-14%
Cc1ccccc1NC(=O)CNC(=O)c1ccc(C(F)(F)F)cc1	i	1%	-4%	2%
O=C(NCc1ccccn1)c1nn(-c2ccccc2F)nc1CO	-9%	x	u	12%
O=C1N(Cc2cccc(Cl)c2)C[C@@H]2C[C@@H](c3cccc4ncccc34)N3CCC[C@@]123	-7%	7%	10µM*	-3%
O=C(Nc1ccc(S(=O)(=O)N2CCCCC2c2cccnc2)cc1)c1ccc(Br)cc1 (stereo unspecified)	-5%	x	10µM*	-19%
COc1ccccc1N1CCN(c2nc3ccccc3nc2C(C#N)C(=O)OC(C)C)CC1 (stereo unspecified)	i	-5%	11µM*	-23%
CC(C)(C)N(Cc1ccccc1)C(=O)CCc1ccccc1	-33%	5%	22µM*	14%
C#CC(c1ccccc1)(c1ccccc1)n1ccnc1	i	29%	u	-14%
COc1ccc(C)cc1NC(=O)CN1c2ccccc2S(=O)(=O)c2ccccc21	-36%	x	-18%	10%
